Reference: the supplement of paper PMC10849652
About 8,800 targets were measured; listed, in parts, are those with a hit and a random draw of the rest. About 0.5% of all pairs of compound and target were hits.

Each target was assayed with C1=CC2=NC=CN=C2C=C1/C=C/3\C(=O)NC(=O)S3 (assay: log2 fold change, soluble protein after heating vs DMSO (PISA); higher = thermal stabilisation; K562 lysate, 10 uM; active = over 0.2 and 3.5 SD of the protein, either way, in both replicates (recomputed)).
In short: (§1)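 Soluble protein was defined as the supernatant remaining after 21,000xg for 90 min, following pooling of heated aliquots and adjustment to 0.5% NP-40 at 4°C. Before that, crude K562 extract at 1 mg/mL protein in PBS pH 7.4 with 1 mM MgCl2 was treated with 10 μM compound for 30 min and heated for 3 min across 48°C-58°C. Quantification used TMTpro 16plex LC-MS/MS with channel sums equalised, and values are log-two fold changes in thermal stability relative to solvent controls from duplicates.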

UniProt P62318, sequence (P62318 whole entry, looked up): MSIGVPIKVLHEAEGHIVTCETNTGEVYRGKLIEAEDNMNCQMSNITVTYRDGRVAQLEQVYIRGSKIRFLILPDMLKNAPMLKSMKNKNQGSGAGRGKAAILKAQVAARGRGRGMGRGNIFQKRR
UniProt P05455, sequence (P05455 whole entry, looked up): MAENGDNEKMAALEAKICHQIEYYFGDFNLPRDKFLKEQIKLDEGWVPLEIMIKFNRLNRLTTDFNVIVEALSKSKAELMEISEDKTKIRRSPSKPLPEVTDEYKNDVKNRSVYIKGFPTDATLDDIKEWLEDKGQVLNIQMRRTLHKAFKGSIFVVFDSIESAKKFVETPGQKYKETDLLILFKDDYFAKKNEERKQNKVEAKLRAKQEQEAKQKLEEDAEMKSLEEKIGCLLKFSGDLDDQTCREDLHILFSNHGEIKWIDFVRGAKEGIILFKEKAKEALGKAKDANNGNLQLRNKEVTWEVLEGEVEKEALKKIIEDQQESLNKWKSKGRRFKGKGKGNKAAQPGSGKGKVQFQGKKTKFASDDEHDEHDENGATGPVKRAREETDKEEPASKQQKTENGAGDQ
UniProt P62316, sequence (P62316 whole entry, looked up): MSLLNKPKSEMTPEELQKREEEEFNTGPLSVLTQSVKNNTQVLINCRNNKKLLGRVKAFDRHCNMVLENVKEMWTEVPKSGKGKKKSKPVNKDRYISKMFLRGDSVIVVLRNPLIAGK
UniProt P35711, sequence (P35711 whole entry, looked up): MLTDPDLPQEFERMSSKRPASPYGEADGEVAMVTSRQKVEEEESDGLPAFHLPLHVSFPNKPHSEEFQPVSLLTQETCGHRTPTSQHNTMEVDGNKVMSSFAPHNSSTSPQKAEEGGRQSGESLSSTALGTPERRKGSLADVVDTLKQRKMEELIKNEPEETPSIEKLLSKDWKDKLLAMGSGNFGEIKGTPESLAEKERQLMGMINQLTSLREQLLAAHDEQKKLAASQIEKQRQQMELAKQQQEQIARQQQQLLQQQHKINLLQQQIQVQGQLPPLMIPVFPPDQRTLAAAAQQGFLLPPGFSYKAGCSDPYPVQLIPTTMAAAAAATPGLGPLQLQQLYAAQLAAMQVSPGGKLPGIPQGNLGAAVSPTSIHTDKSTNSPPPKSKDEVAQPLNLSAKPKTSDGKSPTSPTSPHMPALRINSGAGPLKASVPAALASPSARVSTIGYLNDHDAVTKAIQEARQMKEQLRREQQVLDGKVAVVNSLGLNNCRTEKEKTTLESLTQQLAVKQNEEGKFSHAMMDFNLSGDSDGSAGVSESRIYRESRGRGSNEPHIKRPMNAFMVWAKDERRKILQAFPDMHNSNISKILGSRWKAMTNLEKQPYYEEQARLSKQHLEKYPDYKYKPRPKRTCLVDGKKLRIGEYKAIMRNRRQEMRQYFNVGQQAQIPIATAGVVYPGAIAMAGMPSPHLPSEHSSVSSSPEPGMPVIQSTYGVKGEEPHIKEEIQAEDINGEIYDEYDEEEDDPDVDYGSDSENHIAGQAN
UniProt Q14542, sequence (Q14542 whole entry, looked up): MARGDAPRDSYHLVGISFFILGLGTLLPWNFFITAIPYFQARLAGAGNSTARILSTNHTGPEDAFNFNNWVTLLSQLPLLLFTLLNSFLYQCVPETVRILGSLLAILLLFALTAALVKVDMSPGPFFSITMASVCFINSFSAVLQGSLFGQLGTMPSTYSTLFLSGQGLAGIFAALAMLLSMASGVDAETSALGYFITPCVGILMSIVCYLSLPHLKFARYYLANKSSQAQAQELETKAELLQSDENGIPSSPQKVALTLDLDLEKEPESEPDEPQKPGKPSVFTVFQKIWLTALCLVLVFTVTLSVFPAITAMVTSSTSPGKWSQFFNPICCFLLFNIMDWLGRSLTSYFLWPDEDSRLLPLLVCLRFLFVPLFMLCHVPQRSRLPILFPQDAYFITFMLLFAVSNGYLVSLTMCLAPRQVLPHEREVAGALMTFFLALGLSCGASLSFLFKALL
UniProt P08047, sequence (P08047 whole entry, looked up): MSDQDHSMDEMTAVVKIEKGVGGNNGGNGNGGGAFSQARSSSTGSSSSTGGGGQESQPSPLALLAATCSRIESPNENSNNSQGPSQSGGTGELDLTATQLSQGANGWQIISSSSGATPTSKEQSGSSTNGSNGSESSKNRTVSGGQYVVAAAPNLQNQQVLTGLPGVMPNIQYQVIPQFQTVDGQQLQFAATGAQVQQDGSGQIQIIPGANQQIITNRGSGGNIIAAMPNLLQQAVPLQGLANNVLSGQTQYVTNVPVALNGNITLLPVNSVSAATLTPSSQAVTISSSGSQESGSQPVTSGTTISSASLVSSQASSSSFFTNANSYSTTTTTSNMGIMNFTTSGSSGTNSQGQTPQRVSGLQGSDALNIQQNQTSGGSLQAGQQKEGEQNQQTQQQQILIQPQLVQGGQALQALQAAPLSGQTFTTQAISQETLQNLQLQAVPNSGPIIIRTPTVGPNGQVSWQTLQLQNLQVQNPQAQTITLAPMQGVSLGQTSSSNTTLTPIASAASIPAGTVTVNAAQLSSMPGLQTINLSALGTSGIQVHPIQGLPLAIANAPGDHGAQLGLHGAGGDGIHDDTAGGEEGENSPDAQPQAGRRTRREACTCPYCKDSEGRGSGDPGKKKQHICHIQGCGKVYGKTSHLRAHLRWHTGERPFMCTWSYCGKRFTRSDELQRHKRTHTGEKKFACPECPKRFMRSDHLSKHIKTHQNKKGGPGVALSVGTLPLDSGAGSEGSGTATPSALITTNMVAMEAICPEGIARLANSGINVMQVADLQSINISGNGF
UniProt Q01130, sequence (Q01130 whole entry, looked up): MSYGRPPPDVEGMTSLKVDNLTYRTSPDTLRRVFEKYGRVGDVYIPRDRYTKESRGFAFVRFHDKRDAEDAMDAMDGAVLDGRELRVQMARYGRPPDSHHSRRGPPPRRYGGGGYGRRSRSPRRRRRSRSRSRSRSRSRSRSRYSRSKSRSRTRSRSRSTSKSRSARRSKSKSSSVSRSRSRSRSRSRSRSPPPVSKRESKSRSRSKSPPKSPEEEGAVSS
UniProt Q9Y3B4, sequence (Q9Y3B4 whole entry, looked up): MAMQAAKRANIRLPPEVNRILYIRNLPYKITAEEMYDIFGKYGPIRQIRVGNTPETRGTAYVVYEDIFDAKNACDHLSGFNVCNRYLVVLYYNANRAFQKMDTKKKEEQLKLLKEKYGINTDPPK
UniProt Q9UNE7, sequence (Q9UNE7 whole entry, looked up): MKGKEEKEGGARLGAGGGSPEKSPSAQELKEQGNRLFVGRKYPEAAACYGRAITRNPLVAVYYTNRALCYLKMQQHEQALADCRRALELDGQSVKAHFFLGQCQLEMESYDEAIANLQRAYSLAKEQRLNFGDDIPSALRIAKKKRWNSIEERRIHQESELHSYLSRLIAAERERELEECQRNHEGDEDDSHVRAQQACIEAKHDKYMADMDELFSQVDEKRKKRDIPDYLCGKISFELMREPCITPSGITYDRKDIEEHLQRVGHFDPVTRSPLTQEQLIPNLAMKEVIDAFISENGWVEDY
UniProt O60504, sequence (O60504 whole entry, looked up): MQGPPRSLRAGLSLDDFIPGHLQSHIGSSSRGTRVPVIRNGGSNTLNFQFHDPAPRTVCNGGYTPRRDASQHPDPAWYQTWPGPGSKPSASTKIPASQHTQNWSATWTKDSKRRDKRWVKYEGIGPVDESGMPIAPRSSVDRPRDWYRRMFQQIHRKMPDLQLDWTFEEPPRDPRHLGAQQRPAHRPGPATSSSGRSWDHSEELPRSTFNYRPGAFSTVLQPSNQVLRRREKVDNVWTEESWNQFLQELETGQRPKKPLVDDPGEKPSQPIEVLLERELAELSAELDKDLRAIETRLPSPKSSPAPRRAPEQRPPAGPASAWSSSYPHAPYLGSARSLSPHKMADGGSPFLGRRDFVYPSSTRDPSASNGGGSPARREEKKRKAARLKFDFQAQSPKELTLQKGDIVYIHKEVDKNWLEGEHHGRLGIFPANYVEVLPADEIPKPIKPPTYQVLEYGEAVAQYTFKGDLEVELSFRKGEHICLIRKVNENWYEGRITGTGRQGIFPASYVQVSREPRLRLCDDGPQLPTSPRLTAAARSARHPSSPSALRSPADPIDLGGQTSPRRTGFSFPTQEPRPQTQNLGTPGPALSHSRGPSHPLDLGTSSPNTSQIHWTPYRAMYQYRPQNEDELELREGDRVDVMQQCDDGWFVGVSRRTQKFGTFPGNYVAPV
UniProt Q86XK3, sequence (Q86XK3 whole entry, looked up): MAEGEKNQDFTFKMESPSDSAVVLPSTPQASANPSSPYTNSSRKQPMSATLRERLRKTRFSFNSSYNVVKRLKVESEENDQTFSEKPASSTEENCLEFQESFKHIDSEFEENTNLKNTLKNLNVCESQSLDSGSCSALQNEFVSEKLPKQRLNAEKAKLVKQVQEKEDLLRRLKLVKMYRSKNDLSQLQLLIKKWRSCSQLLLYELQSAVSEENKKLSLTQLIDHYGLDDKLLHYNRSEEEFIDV
UniProt Q96EX1, sequence (Q96EX1 whole entry, looked up): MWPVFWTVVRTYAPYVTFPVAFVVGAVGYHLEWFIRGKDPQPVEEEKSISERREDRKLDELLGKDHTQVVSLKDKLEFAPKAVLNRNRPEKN
UniProt P35610, sequence (P35610 whole entry, looked up): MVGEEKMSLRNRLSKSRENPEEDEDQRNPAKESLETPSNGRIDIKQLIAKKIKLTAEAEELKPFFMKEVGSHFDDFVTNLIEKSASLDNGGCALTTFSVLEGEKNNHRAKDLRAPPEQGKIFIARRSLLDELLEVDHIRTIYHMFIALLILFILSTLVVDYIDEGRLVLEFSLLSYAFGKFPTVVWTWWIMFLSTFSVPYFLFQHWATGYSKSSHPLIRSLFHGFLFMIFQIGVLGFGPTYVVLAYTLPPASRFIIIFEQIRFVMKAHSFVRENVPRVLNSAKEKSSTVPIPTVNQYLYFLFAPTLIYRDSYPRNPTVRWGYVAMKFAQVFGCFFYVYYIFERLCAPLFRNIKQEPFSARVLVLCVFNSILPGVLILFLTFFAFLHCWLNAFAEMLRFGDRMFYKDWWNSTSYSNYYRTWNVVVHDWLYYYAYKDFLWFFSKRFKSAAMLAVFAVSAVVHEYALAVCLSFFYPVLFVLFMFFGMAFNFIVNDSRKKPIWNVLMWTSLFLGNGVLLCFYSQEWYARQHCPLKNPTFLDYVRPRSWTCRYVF

log2 fold change, inactive:
SFR1 isoform 2 (UniProt Q86XK3) -0.051, SOAT1 (UniProt P35610) -0.048, SNRPD2 (UniProt P62316) -0.018, SLC29A2 (UniProt Q14542) -0.028, SF3B6 (UniProt Q9Y3B4) 0.043, SMIM12 (UniProt Q96EX1) -0.026, SOX5 (UniProt P35711) 0.131, SP1 (UniProt P08047) -0.047, STUB1 (UniProt Q9UNE7) 0.009, STIM1 (UniProt Q13586) 0.001, SNCA (UniProt P37840) -0.147, SSB (UniProt P05455) -0.009, SNRPD3 (UniProt P62318) 0.013, SSNA1 (UniProt O43805) -0.036, SRSF2 (UniProt Q01130) -0.018, SORBS3 (UniProt O60504) -0.054

Each target was assayed with C1=CC=C(C=C1)C2=NC(=C(N2)C3=CC=NC=C3)C4=CC(=C(C=C4)Cl)O in the same assay as above.
In short: as §1

log2 fold change, inactive:
SLC27A2 (UniProt O14975) 0.007, SH3BGRL2 (UniProt Q9UJC5) 0.01, STAT2 (UniProt P52630) 0.003, SLC39A11 (UniProt Q8N1S5) 0.05, SYF2 (UniProt O95926) 0.037, SMC3 (UniProt Q9UQE7) 0.002, SPIRE1 (UniProt Q08AE8) 0.027, SNRNP40 (UniProt Q96DI7) 0.009, STMN3 (UniProt Q9NZ72) -0.026, SMN1 (UniProt Q16637) 0.096, TARBP1 (UniProt Q13395) 0.044, SKA2 (UniProt Q8WVK7) 0.001, STK4 (UniProt Q13043) -0.009, SMG1 (UniProt Q96Q15) -0.022, SKA3 (UniProt Q8IX90) -0.022, SFN (UniProt P31947) -0.004, SFR1 isoform 2 (UniProt Q86XK3) 0.018, SOAT1 (UniProt P35610) 0.056, SNRPD2 (UniProt P62316) -0.001, SLC29A2 (UniProt Q14542) -0.033, SF3B6 (UniProt Q9Y3B4) 0.034, SMIM12 (UniProt Q96EX1) 0.024, SOX5 (UniProt P35711) 0.059, SP1 (UniProt P08047) 0.007, STUB1 (UniProt Q9UNE7) 0.003, STIM1 (UniProt Q13586) -0.016, SNCA (UniProt P37840) -0.02, SSB (UniProt P05455) 0.001, SNRPD3 (UniProt P62318) -0.013, SSNA1 (UniProt O43805) 0.04, SRSF2 (UniProt Q01130) -0.017, SORBS3 (UniProt O60504) -0.092

Each target was assayed with C1=CC=C2C(=C1)C3=NNC4=CC=CC(=C43)C2=O in the same assay as above.
In short: as §1

log2 fold change, inactive:
SLC27A2 (UniProt O14975) -0.016, SH3BGRL2 (UniProt Q9UJC5) 0.018, STAT2 (UniProt P52630) -0.032, SLC39A11 (UniProt Q8N1S5) 0.062, SYF2 (UniProt O95926) 0.063, SMC3 (UniProt Q9UQE7) 0.023, SPIRE1 (UniProt Q08AE8) 0.022, SNRNP40 (UniProt Q96DI7) 0.011, STMN3 (UniProt Q9NZ72) 0.043, SMN1 (UniProt Q16637) -0.068, TARBP1 (UniProt Q13395) -0.048, SKA2 (UniProt Q8WVK7) -0.081, STK4 (UniProt Q13043) 0.165, SMG1 (UniProt Q96Q15) -0.072, SKA3 (UniProt Q8IX90) 0.001, SFN (UniProt P31947) 0.025, SFR1 isoform 2 (UniProt Q86XK3) 0.025, SOAT1 (UniProt P35610) -0.058, SNRPD2 (UniProt P62316) -0.035, SLC29A2 (UniProt Q14542) 0.018, SF3B6 (UniProt Q9Y3B4) 0.044, SMIM12 (UniProt Q96EX1) -0.009, SOX5 (UniProt P35711) -0.239, SP1 (UniProt P08047) 0.04, STUB1 (UniProt Q9UNE7) -0.033, STIM1 (UniProt Q13586) -0.059, SNCA (UniProt P37840) 0.044, SSB (UniProt P05455) -0.015, SNRPD3 (UniProt P62318) 0.033, SSNA1 (UniProt O43805) -0.03, SRSF2 (UniProt Q01130) -0.031, SORBS3 (UniProt O60504) 0.057
